Inconclusive results are not listed. Active and inactive are the calls of the source. Unless noted, calls follow the shape of the full dose curve.

Assay [1] in a line: qHTS for Inhibitors of the Functional Ribonucleoprotein Complex (vRNP) of Lymphocytic Choriomeningitis Arenaviruses (LCMV): Viability assay - alamar blue signal for LCMV Primary Screen (AID 1347085; calls by dose curve; tested in HEK293 reporter line; also: nearly all actives have a fitted effect of over 80% in size). A general note: Quantitative high-throughput screening tests each substance at several concentrations.
Assay [2] concerns the target Nucleoprotein (Lymphocytic choriomeningitis virus (strain Armstrong)) (UniProt P09992). The assay is described as follows: qHTS for Inhibitors of the Functional Ribonucleoprotein Complex (vRNP) of Lymphocytic Choriomeningitis Arenaviruses (LCMV): LCMV Primary Screen - GLuc reporter signal (AID 1347086). Also: nearly all actives have a fitted effect of over 70% in size.
Potency is read from the fitted curve at half-maximal effect.

Nucleoprotein (Lymphocytic choriomeningitis virus (strain Armstrong)), sequence (P09992 whole entry, looked up): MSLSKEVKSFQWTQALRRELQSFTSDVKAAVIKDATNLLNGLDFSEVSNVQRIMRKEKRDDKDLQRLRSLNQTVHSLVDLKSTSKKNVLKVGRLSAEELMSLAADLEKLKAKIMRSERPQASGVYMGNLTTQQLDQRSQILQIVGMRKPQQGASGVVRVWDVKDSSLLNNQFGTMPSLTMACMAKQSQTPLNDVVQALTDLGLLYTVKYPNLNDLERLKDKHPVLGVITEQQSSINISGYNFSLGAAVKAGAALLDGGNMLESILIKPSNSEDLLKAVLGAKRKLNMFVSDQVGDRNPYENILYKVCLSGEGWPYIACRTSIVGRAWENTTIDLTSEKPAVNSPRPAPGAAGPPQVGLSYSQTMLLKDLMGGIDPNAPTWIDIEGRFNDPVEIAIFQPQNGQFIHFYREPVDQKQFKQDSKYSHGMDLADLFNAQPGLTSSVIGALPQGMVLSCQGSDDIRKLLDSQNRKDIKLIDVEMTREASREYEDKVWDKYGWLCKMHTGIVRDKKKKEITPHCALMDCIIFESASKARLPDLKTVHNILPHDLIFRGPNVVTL

Regarding `COc1cc(Nc2ncc3c(n2)-c2ccc(Cl)cc2C(c2c(F)cccc2OC)=NC3)ccc1C(=O)O`, the Potency entry in assay [1] and in assay [2] was “inactive” each time.
With `CC(=O)NCCc1c[nH]c2ccccc12`, the Potency result in assay [1] and in assay [2] was “inactive” throughout.
As to `CN1CCN(c2c(F)cc3c(=O)c(C(=O)O)cn4c3c2OCN4C)CC1`, the Potency result in assay [1] and in assay [2] was “inactive” each time.
As for `NC(=O)c1ccc(-c2nc(-c3ccc4c(c3)OCO4)c(-c3ccccn3)[nH]2)cc1`, the Potency entry in assay [1] and in assay [2] was “inactive” each time.
On to `C/C(=C1\CCOC(=O)S1)N(C=O)Cc1cnc(C)nc1N`, for which the Potency result in assay [1] and in assay [2] was “inactive” throughout.
As for `C[C@]12C[C@H](O)[C@H]3[C@@H](CCC4=CC(=O)CC[C@@]43C)[C@@H]1CC[C@@H]2C(=O)CO`, the Potency entry in assay [1] and in assay [2] was “inactive” throughout.
Regarding `C[C@H](NC(=O)Cc1cc(F)cc(F)c1)C(=O)N[C@@H]1C(=O)N(C)c2ccccc2-c2ccccc21`, the Potency entry in assay [1] and in assay [2] was “inactive” in each case.
On to `O=C(NOC[C@H](O)CO)c1ccc(F)c(F)c1Nc1ccc(I)cc1F`, for which the Potency entry in assay [1] and in assay [2] was “inactive” throughout.
For `CCC(=O)N1CCN(c2ccc(-n3c(=O)ccc4cnc5ccc(-c6cnc7ccccc7c6)cc5c43)cc2C(F)(F)F)CC1`, the Potency was 0.0273 µM (active) in assay [1] and 0.0685 µM (active) in assay [2].
For the compound `CCOc1cc2ncc(C#N)c(Nc3ccc(F)c(Cl)c3)c2cc1NC(=O)C=CCN(C)C`, the values for the Potency in assay [1] and in assay [2] were 19.3 µM (active) and 24.3 µM (active), respectively.
On to `[O-][n+]1cccc(CO)c1`, for which the Potency entry in assay [1] and in assay [2] was “inactive” throughout.
`CC[N+](C)(CC)CCOC(=O)C(O)(c1ccccc1)C1CCCCC1` (stereo not given): the Potency result in assay [1] and in assay [2] was “inactive” in each case.
With `CO[C@H]1C=CC=C(C)C(=O)NC2=CC(=O)C(NCCN(C)C)=C(C[C@@H](C)C[C@H](OC)[C@@H](O)[C@@H](C)C=C(C)[C@@H]1OC(N)=O)C2=O`, the Potency in assay [1] was 0.544 µM (active); in assay [2], 0.306 µM (active).
Consider `CC(C)(C)c1cc(C(=O)O)c(NC(=O)Nc2ccc3[nH]ncc3c2)s1`, for which the Potency result in assay [1] and in assay [2] was “inactive” throughout.
For the compound `O=C(NCCS(=O)(=O)c1ccc(C(F)(F)F)cn1)c1ccc(Cl)cc1`, the Potency entry in assay [1] and in assay [2] was “inactive” each time.
Take `CC(C)Oc1cccnc1N(C)C1CCN(Cc2ccccc2)CC1`: the Potency entry in assay [1] and in assay [2] was “inactive” in each case.
For the compound `CC(C)C(C)(C)C(C)(C)C(C)(C)S`, the Potency result in assay [1] and in assay [2] was “inactive” throughout.
As for `COc1ccc(CCN2CCN(CCCc3ccccc3)CC2)cc1OC`, the Potency result in assay [1] and in assay [2] was “inactive” each time.
Consider `Nc1nnnn1-c1ccccc1`, for which the Potency entry in assay [1] and in assay [2] was “inactive” throughout.
Consider `CCCCC(CC)COC(=O)c1ccc(N(C)C)cc1` (stereo not given), for which the Potency result in assay [1] and in assay [2] was “inactive” throughout.
On to `COc1ccc2cc(CCC(C)=O)ccc2c1`, for which the Potency result in assay [1] and in assay [2] was “inactive” each time.
With `COCCNCCCn1c(C(=O)CF)c(-c2ccc(C)cc2)c2c(N)ncnc21`, the Potency result in assay [1] and in assay [2] was “inactive” in each case.
As for `O=C(NC1CCNCC1)c1[nH]ncc1NC(=O)c1c(Cl)cccc1Cl`, the Potency in assay [1] is 0.968 µM (active); in assay [2], 1.93 µM (active).
Taken in the same sequence, the figures for `CCC(C)(Oc1ccc(C2(c3ccc(OC(C)(CC)C(=O)O)cc3)CCCCC2)cc1)C(=O)O` (stereo not given) were “inactive” and “inactive”.
Consider `CC(C)(C(=O)NCC(F)(F)C(F)(F)F)C(=O)N[C@@H]1C(=O)Nc2ccccc2-c2ccccc21`, for which the Potency in assay [1] was 5.44 µM (active); in assay [2] it was 10.9 µM (active).
As for `C=CC(=O)Nc1cccc(Oc2nc(Nc3ccc(N4CCN(C)CC4)cc3OC)ncc2Cl)c1`, the Potency in assay [1] is 0.0485 µM (active). The Potency result in assay [2] is “inactive”.
Take `O=C(O)[C@H](Cc1c[nH]c2ccccc12)N1C(=O)c2ccccc2C1=O`: the Potency result in assay [1] and in assay [2] was “inactive” in each case.
`CC(C)(C)C(O)/C=C/c1ccc2c(c1)OCO2` (stereo not given): the Potency result in assay [1] and in assay [2] was “inactive” throughout.
Turning to `COc1cc2ncnc(-n3nc(-c4ccccn4)nc3N)c2cc1OC`, the Potency in assay [1] was 7.69 µM (active); in assay [2], 2.43 µM (active).
The corresponding values for `CCCN1CCC[C@H](c2cccc(O)c2)C1` are “inactive” and “inactive”.
The corresponding values for `Cc1c(C)c2c(c(C)c1OC(=O)c1cccnc1)CC[C@@](C)(CCC[C@H](C)CCC[C@H](C)CCCC(C)C)O2` are “inactive” and “inactive”.
The corresponding values for `CC[C@@H]1C(=O)OC[C@@H]1Cc1cncn1C` are “inactive” and “inactive”.
Take `CN(C)c1ccc(N=NS(=O)(=O)O)cc1`: the Potency entry in assay [1] and in assay [2] was “inactive” in each case.
In the case of `C#CCOC(=O)C1=CCCN(C)C1`, the Potency result in assay [1] and in assay [2] was “inactive” throughout.
As to `Fc1ccc(Cl)cc1-c1nc(Nc2ccncc2)c2nccnc2n1`, the Potency result in assay [1] and in assay [2] was “inactive” throughout.
As for `CC1(C)CCC(c2ccc(Cl)cc2)=C(CN2CCN(c3ccc(C(=O)NS(=O)(=O)c4ccc(N[C@H](CCN5CCOCC5)CSc5ccccc5)c(S(=O)(=O)C(F)(F)F)c4)cc3)CC2)C1`, the Potency result in assay [1] and in assay [2] was “inactive” throughout.
In the case of `COC(=O)Nc1ccc(-c2nc(N3CCOCC3)c3cnn(C4CCN(C(=O)OC)CC4)c3n2)cc1`, the Potency entry in assay [1] and in assay [2] was “inactive” each time.
`CCOC(=O)C(=O)CCCCCCl`: the Potency result in assay [1] and in assay [2] was “inactive” each time.
As for `CN(C(=O)C(Cl)Cl)c1ccc(OC(=O)c2ccco2)cc1`, the Potency entry in assay [1] and in assay [2] was “inactive” in each case.
For the compound `NC(=O)C1CCCc2c1[nH]c1ccc(Cl)cc21` (stereo not given), the Potency entry in assay [1] and in assay [2] was “inactive” each time.
Take `O=C(O)c1ccc2c(c1)nc(Nc1cccc(Cl)c1)c1ccncc12`: the Potency entry in assay [1] and in assay [2] was “inactive” in each case.
Consider `O=C1CCCC2=C1C(c1[nH]ncc1Cl)N=C(Nc1nc3ccccc3o1)N2` (stereo not given), for which the Potency entry in assay [1] and in assay [2] was “inactive” each time.
On to `Cc1nc(N)sc1-c1ccnc(Nc2ccc(N3CCOCC3)cc2)n1`, for which the Potency in assay [1] is 13.7 µM (active). Further, the Potency entry in assay [2] is “inactive”.
As for `O=C(O)[C@@H](c1ccc(OCc2ccc3ccccc3n2)cc1)C1CCCC1`, the Potency entry in assay [1] and in assay [2] was “inactive” throughout.
In the case of `Cc1[nH]nc2ccc(-c3cncc(OC[C@@H](N)Cc4ccccc4)c3)cc12`, the Potency in assay [1] is 1.37 µM (active); in assay [2], 0.273 µM (active).
Taken in the same sequence, the figures for `CC(=O)OCC(=O)[C@@]1(O)[C@H](C)C[C@H]2[C@@H]3C=C(C)C4=Cc5c(cnn5-c5ccccc5)C[C@]4(C)[C@@H]3[C@@H](O)C[C@@]21C` were “inactive” and “inactive”.
Turning to `CCCCc1ccc(C(=O)O)nc1`, the Potency entry in assay [1] and in assay [2] was “inactive” each time.
As for `Cc1c(CN2CCN(C(=O)C(C)C)CC2)sc2c(N3CCOCC3)nc(-c3cnc(N)nc3)nc12`, the Potency in assay [1] was 0.273 µM (active); in assay [2], 0.217 µM (active).
Taken in the same sequence, the figures for `COCCn1c2c([n+](Cc3cnccn3)c1C)C(=O)c1ccccc1C2=O` were 0.0968 µM (active) and 0.0685 µM (active).
For `C[C@@H]1O[C@H](C[N+](C)(C)C)C[C@H]1O`, the Potency entry in assay [1] and in assay [2] was “inactive” throughout.
On to `CCc1c(C)[nH]c2c1C(=O)C(CN1CCOCC1)CC2` (stereo not given), for which the Potency result in assay [1] and in assay [2] was “inactive” each time.
For the compound `C1=CC2C3C=CC(C3)C2C1` (stereo not given), the Potency entry in assay [1] and in assay [2] was “inactive” in each case.
Regarding `O=C1NS(=O)(=O)c2ccccc21`, the Potency result in assay [1] and in assay [2] was “inactive” in each case.
Consider `CN(C)Cc1ccc(-c2nc3cccc4c3n2CCNC4=O)cc1`, for which the Potency in assay [1] is 6.85 µM (active). For the same compound, in assay [2], the Potency entry was “inactive”.
The corresponding values for `S=C(NC1CCCCC1)N1CCC(c2cnc[nH]2)CC1` are “inactive” and “inactive”.
On to `CCC(=C(c1ccccc1)c1ccc(OCCN(C)C)cc1)c1ccccc1`, for which the Potency result in assay [1] and in assay [2] was “inactive” throughout.
In the case of `Cc1cc(-c2ccccc2)nnc1NCCN1CCOCC1`, the Potency entry in assay [1] and in assay [2] was “inactive” each time.
Consider `OCCC#Cc1nc(-c2ccc(F)cc2)c(-c2ccncc2)n1CCCc1ccccc1`, for which the Potency entry in assay [1] and in assay [2] was “inactive” in each case.
As to `NCCc1c[nH]c2ccccc12`, the Potency result in assay [1] and in assay [2] was “inactive” throughout.
For `C=CCNC(N)=S`, the Potency entry in assay [1] and in assay [2] was “inactive” each time.

The values are drawn from PubChem BioAssay (NCATS).
